Measurements: PubChem BioAssay AID1159580 (chemical genetic matrix, 2015)
“And” between values parts separate entries of the source, which are not always exact repeats. Equal values may be shown once. Screen size: about 5,500 compounds; about 2,000 (36%) were called active. Roughly 18% stayed inconclusive and do not appear here. Cut-off read from the data, not from the text of the source: active = normalized growth mostly below about 0.91 (no sharp cut-off); inconclusive = no clear call, values can overlap the other calls; inactive = mostly above about 0.92. This is one part of the list.

Test: chemical genetic growth profiling, strain panel (AID 1159580);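 note: tested at 20 µM; growth read once vehicle control cultures reached saturation at 30 °C; 1 = growth at the plate median or of vehicle wells; lower values mean less growth of the strain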
Settings: S. cerevisiae deletion strains, growth OD

Measured: normalized growth

COc1cc([C@@H]2c3cc4c(cc3[C@H](OC(C)=O)[C@H]3COC(=O)[C@H]23)OCO4)cc(OC)c1OC
inactive: locus YAL021C, strain ccr4, hits give low values 0.992 | locus YAL026C, strain drs2, hits give low values 1.01 | locus YAL030W, strain snc1, hits give low values 0.999 | locus YBL061C, strain skt5, hits give low values 1.01 | locus YBR009C, strain hhf1, hits give low values 1.01 | locus YBR021W, strain FUR4, hits give low values 0.956 | locus YBR023C, strain chs3, hits give low values 1 | locus YBR171W, strain sec66, hits give low values 1.02 | locus YBR229C, strain ROT2, hits give low values 0.99 | locus YBR231C, strain swc5, hits give low values 1 | locus YBR279W, strain paf1, hits give low values 0.976 | locus YCL011C, strain gbp2, hits give low values 1 | locus YCL016C, strain dcc1, hits give low values 1.01 | locus YCL029C, strain bik1, hits give low values 0.986 | locus YCL061C, strain MRC1, hits give low values 1.01 | locus YCL069W, strain vba3, hits give low values 0.999 | locus YCR088W, strain abp1, hits give low values 1.01 | locus YDL005C, strain med2, hits give low values 1.01 | locus YDL035C, strain GPR1, hits give low values 1.02 | locus YDL040C, strain nat1, hits give low values 0.996 | locus YDL074C, strain BRE1, hits give low values 0.991 | locus YDL101C, strain DUN1, hits give low values 0.998 | locus YDL134C, strain PPH21, hits give low values 1.03 | locus YDL185W, strain tfp1, hits give low values 0.983 | locus YDL192W, strain arf1, hits give low values 1.01 | locus YDR001C, strain nth1, hits give low values 0.999 | locus YDR069C, strain doa4, hits give low values 1.02 | locus YDR101C, strain arx1, hits give low values 0.996 | locus YDR137W, strain rgp1, hits give low values 0.884 | locus YDR159W, strain sac3, hits give low values 1.01 | locus YDR162C, strain NBP2, hits give low values 1.02 | locus YDR195W, strain ref2 1 | locus YDR297W, strain sur2, hits give low values 0.998 | locus YDR318W, strain mcm21, hits give low values 0.987 | locus YDR334W, strain swr1, hits give low values 1.01 | locus YDR335W, strain msn5, hits give low values 0.998 | locus YDR388W, hits give low values 0.98 | locus YDR392W, strain spt3, hits give low values 1.01 | locus YDR502C, strain sam2, hits give low values 0.989 | locus YEL003W, strain gim4, hits give low values 1.01 | locus YEL037C, strain rad23, hits give low values 1 | locus YEL061C, strain CIN8 (second series), hits give low values 0.996 | locus YEL061C, strain CIN8, hits give low values 1 | locus YER015W, strain faa2, hits give low values 1.02 | locus YER016W, strain bim1, hits give low values 1 | locus YER110C, hits give low values 0.96 | locus YER111C, strain swi4, hits give low values 1.01 | locus YER155C, strain BEM2 (second series), hits give low values 1.04 | locus YER155C, strain BEM2, hits give low values 0.983 | locus YER167W, strain BCK2, hits give low values 0.998 | locus YFR010W, strain ubp6, hits give low values 1 | locus YGL078C, strain dbp3, hits give low values 0.971 | locus YGL086W, strain mad1, hits give low values 0.997 | locus YGL167C, strain pmr1, hits give low values 1.02 | locus YGL173C, strain kem1, hits give low values 1.01 | locus YGL227W, strain vid30, hits give low values 1 | locus YGL240W, strain doc1, hits give low values 1.01 | locus YGL248W, strain PDE1, hits give low values 0.996 | locus YGL253W, strain hxk2, hits give low values 1.01 | locus YGR135W, strain pre9, hits give low values 0.986 | locus YGR252W, strain gcn5, hits give low values 0.983 | locus YHR013C, strain ard1, hits give low values 0.988 | locus YHR027C, strain rpn1, hits give low values 1 | locus YHR030C, strain SLT2, hits give low values 0.996 and 0.987 | locus YHR079C, strain IRE1 (second series), hits give low values 0.988 | locus YHR079C, strain IRE1, hits give low values 0.98 | locus YHR094C, strain hxt1, hits give low values 0.973 | locus YHR129C, strain ARP1, hits give low values 1 | locus YHR142W, strain chs7, hits give low values 0.996 | locus YHR200W, strain rpn10, hits give low values 0.988 | locus YIL066C, strain RNR3, hits give low values 1.01 | locus YIL073C, strain SPO22, hits give low values 0.98 | locus YIL125W, strain kgd1, hits give low values 0.987 | locus YIR030C, strain dcg1, hits give low values 0.974 | locus YJL092W, strain hpr5, hits give low values 1.01 | locus YJL095W, strain BCK1 (second series), hits give low values 1 | locus YJL095W, strain BCK1, hits give low values 1.01 and 1.04 | locus YJL115W, strain asf1, hits give low values 1.01 | locus YJL129C, strain trk1, hits give low values 1 | locus YJL134W, strain LCB3, hits give low values 0.993 | locus YJL154C, strain vps35, hits give low values 1.01 | locus YJL164C, strain tpk1, hits give low values 1.01 | locus YJL166W, strain qcr8, hits give low values 0.995 | locus YJL168C, strain set2, hits give low values 0.977 | locus YJL187C, strain SWE1 (second series), hits give low values 1 | locus YJL187C, strain SWE1, hits give low values 0.99 | locus YJR043C, strain POL32, hits give low values 1.03
